What all share (experiment): NCI-60 one-dose screen, 48 h (100 = growth as untreated, 0 = no growth, -100 = all killed)
Common to all, as to settings: 10 µM unless noted

For experiment [1], the system named is T-47D breast.
Experiment [2] relates to BT-549 breast.
The subject of experiment [3] is MDA-MB-435 melanoma.
In experiment [4] the test system is SW-620 colon.
Experiment [5] concerns MCF7 breast.
Experiment [6] has as its system HCC-2998 colon.
Experiment [7] relates to KM12 colon.
For experiment [8], the system named is HCT-116 colon.

SMILES strings stand for the structures. This is part of a sample that, as a whole, favours compounds with a hit. Of some 83,000 tested, about 20% had one in any assay.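 For each line, cells grew in 96-well plates with the test compound present at a single concentration for 48 hours.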 A number with no mark means an inactive call. Activity calls are given as the source filed them. Rule for the calls: active = growth percent below 10; inactive = the rest.

`Nc1ccc(S(=O)(=O)c2ccc(Cl)cc2)cc1`: the growth in experiment [1] was 104%; in experiment [2], 97.2%; in experiment [3], 121%; in experiment [4] it was 94.1%; in experiment [5], 99.3%; in experiment [6], 102%. In addition, the growth in experiment [7] is 93.4%.

`O=C(C[N+](=O)[O-])c1ccc(Cl)cc1`: the growth in experiment [1] was 113%; in experiment [2], 102%; in experiment [3], 114%; in experiment [4], 106%; in experiment [8], 101%; in experiment [6], 110%. The growth in experiment [7] was 109%.

`COC1=CC(c2ccc[nH]2)=N/C1=C\c1[nH]c(C)c(C(=O)CCCCC(=O)Oc2ccc3c(c2)CCC2C3CC[C@]3(C)[C@@H](O)CC[C@@H]23)c1C` (some centres undefined): the growth is 5.62% (active) in experiment [1]; 50.3% in experiment [2]; 51.2% in experiment [3]; 37.4% in experiment [4]; 27.2% in experiment [5]; 83.1% in experiment [6]. Moreover, the growth in experiment [7] was 29.4%.

For `N#CC1=C(N)OC2=C(C(=O)CCC2)C1c1ccco1` (centres undefined), the growth was 92.6% in experiment [1]; 110% in experiment [2]; 98.9% in experiment [3]; 110% in experiment [4]; 103% in experiment [8]; 104% in experiment [6]. In addition, the growth in experiment [7] is 110%.

On to `COc1cc(/C=C2\CCCC3=C2NC(C)=NC3c2cc(OC)c(OC)c(OC)c2)cc(OC)c1OC` (centres undefined), for which the growth in experiment [1] is 79.2%; in experiment [2], 2.96% (active); in experiment [3], 5.2% (active); in experiment [4] it was -8.03% (active); in experiment [8], -78.2% (active); in experiment [6], 11.9%. Besides, the growth in experiment [7] is 2.95% (active).

As for `O=C(O)C(Cc1ccccc1)N1C(=O)/C(=C/C(Cl)=C/c2ccc([N+](=O)[O-])cc2)SC1=S` (centres undefined), the growth is 1.08% (active) in experiment [1]; -28.1% (active) in experiment [2]; -41.7% (active) in experiment [3]; 5.12% (active) in experiment [4]; -59.5% (active) in experiment [8]; 3.58% (active) in experiment [6]. Moreover, the growth in experiment [7] was 14.8%.

Consider `COc1cc(NCCN=C(N)NC(N)=NC(C)C)c2ncccc2c1`, for which the growth in experiment [1] was -5.22% (active); in experiment [2], 52.4%; in experiment [3], 103%; in experiment [4], 88.4%; in experiment [8], 28.1%; in experiment [6], 82.9%. Moreover, the growth in experiment [7] is 29.9%.

Regarding `N#CC1=C(N)n2nc(-c3ccncc3)nc2NC1c1cccc2ccccc12` (centres undefined), the growth in experiment [1] was 66.2%; in experiment [2], 90.1%; in experiment [3], 88.1%; in experiment [4] it was 100%; in experiment [5], 80.5%; in experiment [6], 105%. Besides, the growth in experiment [7] was 97.6%.

`CCOC(=O)c1cc(/C(=N\O)c2cc(OC)c(OC)c(OC)c2)n2cc(C)cc(C)c12`: the growth is 26.9% in experiment [1]; 28.6% in experiment [2]; -22.7% (active) in experiment [3]; 13.3% in experiment [4]; 13.6% in experiment [5]; 67.5% in experiment [6]. Besides, the growth in experiment [7] was 20.7%.

With `CCC(=O)Oc1ccc2c(c1)CC[C@@H]1[C@@H]2CC[C@]2(C)C[C@H](OC(=O)CC)C[C@@H]12`, the growth in experiment [1] was 83.7%; in experiment [2], 60.1%; in experiment [3] it was 0.38% (active); in experiment [4] it was 48.2%; in experiment [8], 50.5%; in experiment [6] it was 85%. In addition, the growth in experiment [7] was 53.5%.

For `CC/C=C\C/C=C\C[C@H]1C/C=C2/C(=O)C=C[C@H]2C/C=C\CCC(=O)O1`, the growth in experiment [1] is 12.9%; in experiment [2], -7.41% (active); in experiment [3] it was 3.37% (active); in experiment [4], -4.82% (active); in experiment [8] it was -63.4% (active); in experiment [6], -59.2% (active). Besides, the growth in experiment [7] was -34.5% (active).

`CN(C)C/C=C/C(=O)Nc1cc2c(Nc3ccc(F)c(Cl)c3F)ncnc2cc1OCCOC(F)F`: the growth in experiment [1] was -1.23% (active); in experiment [2], 5.73% (active); in experiment [3], 5.61% (active); in experiment [4] it was 3.09% (active); in experiment [8], 2.2% (active); in experiment [6] it was 41.1%. Also, the growth in experiment [7] is 44.6%.

As for `COc1ccc(OC)c(C(=O)c2oc3ccc(Br)cc3c2N)c1`, the growth in experiment [1] is 37.9%; in experiment [2], 27.8%; in experiment [3], -64.7% (active); in experiment [4], 16.2%; in experiment [5], 15.5%; in experiment [6] it was 36.9%. Further, the growth in experiment [7] is 30.6%.

With `Cc1c(C2=NNC(c3ccc4c(c3)OCO4)C2)[n+]([O-])c2ccccc2[n+]1[O-]` (centres undefined), the growth is 92.3% in experiment [1]; 91% in experiment [2]; 108% in experiment [3]; 98.4% in experiment [4]; 92.8% in experiment [5]; 84.2% in experiment [6]. Besides, the growth in experiment [7] is 113%.

Regarding `COc1cc(C2C3=C(COC3=O)Nc3c2ccc2c3CCCC2)cc2c1OCO2` (centres undefined), the growth in experiment [1] was 73.5%; in experiment [2] it was 9.86% (active); in experiment [3] it was -16.9% (active); in experiment [4], 23.1%; in experiment [8], 0.327% (active); in experiment [6], 5.11% (active). For the same compound, the growth in experiment [7] is -34.8% (active).

With `COc1ccc(N=C2NN=C(c3ccc(F)cc3)CS2)cc1OC`, the growth in experiment [1] is 86.7%; in experiment [2] it was 108%; in experiment [3], 83.3%; in experiment [4], 98.6%; in experiment [5] it was 104%; in experiment [6], 98.1%. Besides, in experiment [7], the growth was 99.2%.

With `O=C(/C=C/CN1CCOCC1)Nc1cc2c(Nc3ccc(F)c(Cl)c3F)ncnc2cc1OCCOC(F)F`, the growth in experiment [1] was 1.51% (active); in experiment [2], 54.3%; in experiment [3], 69.1%; in experiment [4], 89.7%; in experiment [5], 60.7%; in experiment [6], 69.1%. For the same compound, in experiment [7], the growth was 74.1%.

These data come from PubChem BioAssay (NCI).
